Source: ChEMBL document CHEMBL4513216, “Probing the Open Global Health Chemical Diversity Library for Multistage-Active Starting Points for Next-Generation Antimalarials” (ACS Infect Dis, 2020)
About 8,600 (12%) of roughly 69,000 compounds showed an effect of 50% or more. The list comes from a sample in which strong results are over-represented; it also holds similar structures and randomly drawn compounds.

System: Plasmodium berghei
Experiment: Screen against P. berghei liver stage (PbLuc), transformed with Luciferase, at 10uM
Format: functional, HepG2
Details: tested at 10 uM

Row | Structure (SMILES) | INHIBITION [%]
1 | Cc1cccnc1CN1CCN(C(=O)[C@@]23CNC[C@@H]2CN(C)C3)CC1 | 41.5
2 | CC(Cc1cn(CCc2n[nH]c(=O)[nH]2)nn1)c1ccccc1 (centres undefined) | 18.5
3 | Cn1cc(C2CCCN2C(=O)Cn2ccc3ccccc32)cn1 (centres undefined) | 23.1
4 | CCn1nc(C)c2nc(C(C)C)nc(NCCCn3ccnc3)c21 | -13.085
5 | Cc1c(CC(C#N)C(=O)Nc2cccc(O)c2)cnn1C (centres undefined) | 20.4
6 | CCCC(=O)N1CCC(c2cc[nH]n2)C1 (centres undefined) | 17.4
7 | CC(c1ccccn1)N(C)Cc1ccc(CCC(C)(C)O)cc1 (centres undefined) | 36.6
8 | CCc1ncnc2c1CCN(Cc1ccccn1)CC2 | -9.48
9 | OCc1ccccc1CNCC1CNc2ccnn2C1 (centres undefined) | -17
10 | O=C(c1nnn(-c2ccc(F)cc2)n1)N(CCO)Cc1ccccc1 | -137
11 | OCCNc1nccc(-c2c[nH]nc2-c2cccnc2)n1 | 15.9
12 | Cc1occc1C(=O)N1CCC2(CC1)C(c1cnn(C)c1)CC(=O)N2C (centres undefined) | 31.3
13 | CCCn1ncc(CN2C[C@@H]3CCCN3C[C@H]2Cc2ccccc2)c1C | 57.5
14 | CC1CN(C)CCN1C(=O)c1ccn(-c2ccc(F)cc2)n1 (centres undefined) | 56.6
15 | CC(C)(C)CC(=O)NCCn1nc(C2CCNC2)c2cccnc21 (centres undefined) | 54.5
16 | Cc1ccsc1-c1nc(CN(C)Cc2cc[nH]n2)c(C)o1 | 54.6
17 | Cc1nc(-c2cccs2)ccc1C(=O)N1CCN(CCO)CC1 | 27.6
18 | COC(=O)c1ccc(NC(=O)CCc2ccncc2)c(C)c1 | 50.1
19 | Nc1cc(-c2cc(C(=O)O)ccc2Cl)c2cc[nH]c2n1 | 15.2
20 | O=S1(=O)C[C@@H]2[C@H](C1)N(Cc1cc(Cl)cc(Cl)c1)CCN2CC1CC1 | 25.4
21 | CCc1nc(C(=O)N(C)CC(=O)N(C)C)nn1-c1ccccc1Cl | 27.9
22 | CC(C)C(C)N(Cc1cnc2ccccc2n1)Cc1ccco1 (centres undefined) | 47
23 | Oc1ccc(C2Nc3ccccc3C3=NCCCN32)cc1 (centres undefined) | 36.4

Row | Structure (SMILES) | INHIBITION [%]
24 | Cc1cc(N2CCC(NC(=O)CCc3ccco3)CC2)nc(C)n1 | 38.7
25 | CC1CCCCN1Cc1ccc(-c2ccccc2C(=O)O)cc1 (centres undefined) | 25.3
26 | CC(C)c1nnc(NC(=O)N2CCCC2c2ccncc2)s1 (centres undefined) | -32.3
27 | c1csc(CN2CCCC3(COCCN(c4cnccn4)C3)C2)c1 (centres undefined) | 18.3
28 | CNC(=O)CN1CCC(OCC2CCCO2)CC1 (centres undefined) | 32.9
29 | CCCS(=O)(=O)N1CCC(NC(=O)c2cc3ccccc3s2)CC1 | 67.1
30 | Cc1nc(CN2CCN(CC(O)CN3CCOCC3)CC2)oc1C (centres undefined) | 4.34
31 | CC(Cn1cccn1)NC(=O)c1cccs1 (centres undefined) | -40.2
32 | CCc1nccn1CCC(=O)N1CC(=O)N(c2ccccc2C)CC1C (centres undefined) | 49.9
33 | O=C(NCCc1cccnc1)c1nc2c(s1)CCCN2C(=O)C1CC1 | 35.8
34 | CN1CCN(C2CCN(CCOc3ccccc3)CC2)C1=O | 40.2
35 | CN(C)c1nc2cn(C3CCSCC3)c(=O)c-2c[nH]1 | 18.65
36 | COCC1c2c(cnn2CC2CC2)CCN1Cc1cc(C)on1 (centres undefined) | 47.1
37 | COc1cccc(CN2CCC3(CCN(c4ncc(C)cn4)C3)C2=O)c1 (centres undefined) | 37.9
38 | CN(C)CCN1CCOCC2(CCCN(C(=O)c3ccoc3)C2)C1 (centres undefined) | 30.3
39 | O=C(C1CCOc2ccccc2C1)N1Cc2cnn(CCO)c2C1 (centres undefined) | 27.6
40 | COC(=O)c1cccc(C(=O)N2CCN(c3cccc(C)c3C)CC2)n1 | 74.2
41 | O=C(Cc1ccccc1)C1CCCN(Cc2cncn2C2CCCC2)C1 (centres undefined) | 69
42 | CC(=O)N(C)c1nc(CN2CCCC2c2cnn(C)c2)cs1 (centres undefined) | 50.3
43 | COc1ccc(C(=O)NC(CC(=O)O)c2cccs2)c(OC)c1 (centres undefined) | -5.25
44 | Cc1nnc(CN(Cc2ccc3c(c2)OCO3)C2CCC(C)CC2)o1 (centres undefined) | -45.9
45 | CCCC(=O)NC1CCN(c2ccccc2S(=O)(=O)CC)CC1 | 58.5
46 | N#Cc1ccc(C(=O)N2CCC3(CC2)CC3)cc1 | 40.8

Row | Structure (SMILES) | INHIBITION [%]
47 | CCCS(=O)(=O)N1CCC2(CC1)CN(C(=O)N(C)C)c1ccccc12 | 10.7
48 | CN1CCN(c2ccc3ccc(C(=O)N4CCCO4)cn23)CC1 | 51.2
49 | O=C(CCNS(=O)(=O)c1ccc(Cl)cc1)NCc1ccoc1 | -11.6
50 | Cc1nnc(N2C[C@H](OCCCn3cccn3)[C@H]3OCCC[C@H]32)s1 | 43.9
51 | Fc1ccc(-c2nnc(CN3CCn4c(nnc4C4CC4)C3)o2)cc1 | 0.0932
52 | Cn1c(Cn2cccn2)nnc1C1CCN(Cc2ccccc2Cl)CC1 | -10.9
53 | CCC1CN(CCNS(C)(=O)=O)c2ccccc2O1 (centres undefined) | -4.46
54 | CCN1CC[C@@]2(C(=O)N(C)C)CCN(C(=O)Cc3ccccc3)CC[C@@H]12 | 11.2
55 | CCN1CC2(CCC1=O)CCN(C(=O)C(O)c1cccc(Cl)c1)CC2 (centres undefined) | 71.1
56 | O=C1CC2(CCN(Cc3ccccn3)C2)CN1c1cncnc1 (centres undefined) | -3.41
57 | O=C(NC1CC1)[C@@H]1CCO[C@@H]2CCN(C3CCOCC3)C[C@@H]21 | 26.8
58 | NCC1(c2cccc(C(F)(F)F)c2)CCOCC1 | 8.47
59 | CC(C)COC1CCN(C(=O)c2cc3ccccc3c(=O)[nH]2)CC1 | -1.55
60 | O=C(CCC1CCCC1)N1CCC(c2cc3ncccc3c(O)n2)CC1 | 55.6
61 | CN1CCN(Cc2cn3c(n2)CN(C(=O)c2ccccn2)CC3)CC1 | 25.1
62 | CCN1CCN(C(=O)NC(C)c2noc(-c3ccccc3)n2)CC1 (centres undefined) | 51.1
63 | CN(CCO)c1ncc(-c2ccc(NC(=O)[C@@H]3CCCCN3)cc2)cn1 | -4.82
64 | Cc1ccc(C(CNC(=O)Nc2cn[nH]c2)N2CCOCC2)o1 (centres undefined) | -45.6
65 | CCC[C@@H]1CN(Cc2ccccc2C#N)C[C@H]1NC(C)=O | 17.5
66 | O=C(c1cccnc1)N1CCC2(CC1)COC(COc1ccccn1)C2 (centres undefined) | -2.25
67 | CCN(C)Cc1n[nH]c(=O)n1-c1ccc(C)c(C)c1 | 46.7
68 | Cn1cnnc1C1CCCN(C(=O)c2cc(Cl)cc(Cl)c2)C1 (centres undefined) | 11.6
69 | Cc1occc1C(=O)NCC(=O)NCCOc1cccc(Cl)c1 | -10.6
